Data as given in PubChem BioAssay (NCI).
About 83,000 compounds went through this panel and 20% of them were active in at least one assay; those are over-represented in the sample as a whole.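 Assay: single dose, 48 h. Readout: percent growth (0 = no net growth; negative = cell death). Active: <10.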 The source made the active and inactive calls.

Tests used:
Experiment in all cases: NCI-60 one-dose screen, 48 h (100 = growth as untreated, 0 = no growth, -100 = all killed)
[1] = tested on: SR leukemia; conditions: 10 µM unless noted
[2] = tested on: RPMI-8226 leukemia; conditions: 10 µM unless noted
[3] = tested on: OVCAR-8 ovarian; conditions: 10 µM unless noted
[4] = tested on: OVCAR-5 ovarian; conditions: 10 µM unless noted
[5] = tested on: OVCAR-4 ovarian; conditions: 10 µM unless noted
[6] = tested on: SK-OV-3 ovarian; conditions: 10 µM unless noted
[7] = tested on: IGROV1 ovarian; conditions: 10 µM unless noted
[8] = tested on: OVCAR-3 ovarian; conditions: 10 µM unless noted
[9] = tested on: NCI/ADR-RES ovarian; conditions: 10 µM unless noted
[10] = tested on: T-47D breast; conditions: 10 µM unless noted
[11] = tested on: MDA-MB-435 melanoma; conditions: 10 µM unless noted
[12] = tested on: SW-620 colon; conditions: 10 µM unless noted
[13] = tested on: MCF7 breast; conditions: 10 µM unless noted
[14] = tested on: HCT-116 colon; conditions: 10 µM unless noted
[15] = tested on: KM12 colon; conditions: 10 µM unless noted
[16] = tested on: BT-549 breast; conditions: 10 µM unless noted
[17] = tested on: HCC-2998 colon; conditions: 10 µM
[18] = tested on: HS 578T breast; conditions: 10 µM

Measured: growth

O=C1NC(=O)/C(=C/c2ccc3nccc(-c4ccncc4)c3c2)S1
active: [1] -26.5% | [2] -16.5% | [3] -18.8% | [4] -30.1% | [5] -22.7% | [6] -60.3% | [7] -60.1% | [8] -30.4% | [9] -14.6% | [10] -41.7% | [11] -11% | [12] 1.44% | [13] 0.645% | [14] -38.6% | [15] 1.44%

COc1ccc2c(CCC(c3ccccc3)c3ccccc3)c3[n+](cc2c1OC)CCc1cc2c(cc1-3)OCO2
active: [1] -29.9% | [2] -9.79% | [3] 2.77% | [6] -12.8% | [8] -0.03% | [10] 5.67% | [16] -29.1% | [11] -72% | [13] 9.86% | [14] 6.81% | [17] -13.7% | [15] -76.7%
inactive: [4] 29% | [5] 13.3% | [7] 22.9% | [12] 11.5%

CCc1ccc(/C=C/c2ccc(O)c3ncccc23)[n+](C)c1
inactive: [4] 40.9% | [5] 35.9% | [6] 76.7% | [7] 33.4% | [9] 73.4% | [10] 31.2% | [16] 65.9% | [11] 59.4% | [12] 40.7% | [13] 53.8% | [14] 18.3% | [17] 31.6% | [15] 40.2%
active: [1] 7.25% | [3] -12.1% | [8] -11.4%

CCCC(=O)OCC1OC(n2cnc3c(=S)nc(N)[nH]c32)C(OC(=O)CCC)C1OC(=O)CCC (stereo not given)
inactive: [4] 38.4% | [5] 20.6% | [7] 51% | [18] 29.9% | [9] 40.2% | [10] 33.4% | [16] 34.2% | [11] 36.3% | [12] 52% | [13] 17.8% | [14] 24.7% | [15] 41%
active: [1] 6.99% | [3] 6.16% | [6] 5.91% | [8] 6.47%

O=C(COc1cccc(/C=C2\Cc3ccc(Cl)cc3C2=O)c1)Nc1nccs1
inactive: [1] 48% | [2] 54.6% | [4] 102% | [5] 81.6% | [6] 96% | [8] 89.6% | [18] 105% | [9] 76.6% | [10] 55.5% | [16] 87.3% | [11] 86.6% | [12] 110% | [13] 35.1% | [14] 64.5% | [15] 77.2%

COc1ccc(COc2cc3oc(=O)c4cc(C(C)O)ccc4c3cc2OC)cc1 (stereo not given)
active: [11] 3.55%
inactive: [1] 18.6% | [2] 68% | [3] 25% | [4] 86% | [5] 53.8% | [6] 40.5% | [7] 57.6% | [8] 58.6% | [10] 44.2% | [16] 59.8% | [12] 49.7% | [13] 45.6% | [14] 49% | [15] 53%

Clc1ccc(/C=C/c2cc(N3CCOCC3)c3cc(Cl)c(Cl)cc3n2)cc1
active: [2] -40.9% | [16] -20.4%
inactive: [1] 59.4% | [3] 100% | [4] 105% | [5] 101% | [6] 105% | [7] 94.3% | [18] 102% | [9] 90.2% | [10] 91.3% | [11] 91% | [12] 111% | [13] 91.7% | [14] 98.3% | [15] 63.5%

CC(=Nc1ccccc1)C1=C(O)C(Cc2ccccc2)NC1=O (stereo not given)
active: [1] -12% | [3] -50.4% | [7] 6.28% | [8] -42.4% | [18] -15.3% | [9] -8.97% | [11] -27.3% | [13] 9.54% | [14] 2.49% | [17] -20.6% | [15] -46.3%
inactive: [4] 18.9% | [5] 39.6% | [6] 16.8% | [10] 67.6% | [16] 13.9% | [12] 19.3%

CCCC(=O)OCC1OC(n2cnc3c(=S)nc[nH]c32)C(OC(=O)CCC)C1OC(=O)CCC (stereo not given)
active: [3] -8.32% | [17] 2.11%
inactive: [1] 24% | [4] 46.2% | [5] 31.3% | [6] 21% | [7] 14.7% | [8] 22.7% | [18] 47.7% | [9] 48.3% | [10] 36.5% | [16] 45.5% | [11] 38% | [12] 38.1% | [13] 24.2% | [14] 35.9% | [15] 43.3%

CC[C@@H]1C(=O)N(C)c2cnc(Nc3ccc(C(=O)NC4CCC(N5CCN(CC6CC6)CC5)CC4)cc3OC)nc2N1C(C)C (stereo not given in full)
active: [1] -11.5% | [2] -42.8% | [3] 1.34% | [6] -68.8% | [7] -18.5% | [8] -13.8% | [10] 7.48% | [11] -29.6% | [13] -24% | [14] -6.9% | [15] 4.24%
inactive: [4] 22.5% | [5] 24.8% | [16] 18.3% | [12] 12.2%

CC(=O)c1cnc2ccc(-c3cc(Cl)c(O)c(Cl)c3)nc2c1NC1CCC(CN(C)C)CC1 (stereo not given)
active: [1] -16% [2.5 µM] | [2] -24.3% [2.5 µM] | [3] -22.9% [2.5 µM] | [4] 2.38% [2.5 µM] | [5] -9.08% [2.5 µM] | [6] -32.6% [2.5 µM] | [7] -17.3% [2.5 µM] | [8] 2.02% [2.5 µM] | [10] -22.9% [2.5 µM] | [16] -44.9% [2.5 µM] | [11] -37.2% [2.5 µM] | [12] 6.12% [2.5 µM] | [13] -4.22% [2.5 µM] | [14] -2.49% [2.5 µM] | [15] -2.64% [2.5 µM]

Nc1cc2c(cc1Br)-c1c(C(=O)O)cccc1C2O (stereo not given)
inactive: [1] 109% | [3] 107% | [4] 102% | [5] 103% | [6] 110% | [7] 98.6% | [8] 147% | [18] 143% | [9] 118% | [10] 105% | [16] 114% | [11] 105% | [12] 110% | [13] 95.4% | [14] 96.4% | [17] 112% | [15] 99.3%

CCOC(=O)c1sc(NC(=O)COc2ccc(/C=C3\Cc4ccc(Cl)cc4C3=O)cc2)nc1C
inactive: [1] 103% | [2] 96.1% | [4] 111% | [5] 112% | [6] 110% | [8] 113% | [18] 116% | [9] 93.9% | [10] 92.9% | [16] 94.5% | [11] 105% | [12] 123% | [13] 96.1% | [14] 92.9% | [15] 112%

O=CC(OC(=O)c1ccccc1)C(OC(=O)c1ccccc1)C(COC(c1ccccc1)(c1ccccc1)c1ccccc1)OC(=O)c1ccccc1 (stereo not given)
inactive: [4] 61% | [5] 89.9% | [6] 98.8% | [8] 21.4% | [9] 92.8% | [10] 25.6% | [16] 65.6% | [11] 45.7% | [13] 36.6% | [17] 96.6% | [15] 61%
active: [1] -12.9% | [3] -17.6% | [7] -38.5% | [12] -37.6%

COC(=O)[C@@H](C)CNS(=O)(=O)N(c1cc(C(F)(F)F)cc(C(F)(F)F)c1)C1CCN(Cc2ccc(F)cc2)CC1
inactive: [1] 26.7% | [3] 67.3% | [4] 76.1% | [5] 73.4% | [6] 76.2% | [7] 54.7% | [8] 56.7% | [18] 90.7% | [9] 51% | [10] 31.1% | [16] 89.6% | [11] 76.8% | [12] 73.9% | [13] 48.7% | [14] 43.4% | [15] 51%
active: [17] -65.3%

CCN(CC)CCNc1ccc(N=Nc2cnc3ccccc3c2)c2ccccc12
active: [1] -53.1% | [3] -90.1% | [4] -86.6% | [5] -25.3% | [6] -77.2% | [7] -92.8% | [8] -73.2% | [18] -73.9% | [10] -38.8% | [11] -33.2% | [12] -84.4% | [13] -79.2% | [14] -94.8% | [17] -95.4% | [15] -87.3%
inactive: [16] 27.5%

O=C(Nc1ccc(Nc2ncnc3sc4c(c23)CCOC4)cc1)Nc1ccc(Cl)c(C(F)(F)F)c1
inactive: [1] 83% | [2] 80.8% | [3] 109% | [4] 89.2% | [5] 131% | [6] 95.3% | [7] 79.5% | [8] 87.2% | [10] 81.8% | [16] 89.1% | [11] 99.1% | [12] 121% | [13] 90.5% | [17] 106% | [15] 86.4%

CC(=O)OCCC/C(=C\c1ccc2ccccc2c1)[N+](=O)[O-]
inactive: [5] 11.1% | [6] 57.9%
active: [1] -33.8% | [3] -91.3% | [4] -93.2% | [7] -82.3% | [8] -96.6% | [18] -40% | [9] -7.25% | [10] -50.9% | [16] -25.6% | [11] -41.6% | [12] -71.6% | [13] -85.2% | [14] -100% | [17] -92.7% | [15] -86.7%
